The values that follow come from PubChem BioAssay AID1745851 (National Center for Advancing Translational Sciences (NCATS), 2022).

The other results are listed elsewhere or left out. Inconclusive results are not listed. The source made the active and inactive calls. The call rests on the fitted dose curve; in most records, active means well fitted inhibition curve with a large enough effect; inconclusive means small, poorly fitted or top-dose-only effect; inactive means flat fitted curve, though single readings scatter.
On the % scale 0 is the no-effect control and ±100 the full control effect.

The nature of the assay: Counterscreen for Target Class Profiling of Small Molecule Inhibitors of Methyltransferases. The following applies: MTase-Glo coupled enzymes, SAH conversion luminescence, no MTase; series mostly up to 57.3 µM; activity change, negative = inhibition: at the top concentration. The source says:
PI: Matthew D. Hall Ph.D. and Quinlin M. Hanson Ph.D. National Center for Advancing Translational Sciences (NCATS) National Institute of Health (NIH) Rockville, MD Target class profiling (TCP) is a chemical biology approach amenable to investigating understudied biological targets. TCP is achieved by developing a generalizable assay platform and applying it to screen a curated set of compound libraries against representative members of a target class. Small molecule methyltransferases (SMMTase) are a subclass of methyltransferase that act on metabolites to modulate signaling pathways, metabolize xenobiotics, or balance the available methyl pool. We screened four curated libraries totaling 27,574 unique compounds against the SMMTases nicotinamide N-methyltransferase (NNMT), phenylethanolamine N-methyltransferase (PNMT), histamine N-methyltransferase (HNMT), glycine N-methyltransferase (GNMT), catechol O-methyltransferase (COMT), and guanidinoacetate N-methyltransferase (GAMT). The data generated by this TCP can be leveraged for informed tool molecule development. For example, in the associated publication we identified a chemotype of HNMT-selective inhibitors. Additionally, we identified a putative SMMTase-selective inhibitor with potential as a tool molecule for studying broader methyltransferase biology. High-through put screening assays were developed at the National Center for Advancing Translational Science (NCATS) for the enzymes NNMT, PNMT, HNMT, GNMT, COMT, and GAMT. Enzymatic activity was measured as a function of SAM cofactor conversion using the MTase Glo kit (Promega) for all enzymes. All assays were performed in 1536-well format with substrates and SAM concentrations at KM values. Enzyme concentration and assay timing were optimized for 10-20% SAM conversion. Initial screening of 27,574 compounds was done as single-point assays using the highest compound concentration (40 uM). 1,434 compounds were identified as hits (at least 50% inhibition) under these conditions. These compounds were replated in 11-point dose response and assayed against NNMT, PNMT, HNMT, GNMT, COMT, GAMT, and a counter-assay. The IC50 and efficacy (maximal response) values were determined for each dose-response curve. These values are also accounted for in the area under the curve (AUC) values.
PROTOCOL TABLE (as described by Inglese J, Shamu CE and Guy RK. 2007) SEQUENCE No. (e.g., 1, 2, 3, etc.); PARAMETER (e.g., Cells, Incubation, Reagent, etc.); VALUE; DESCRIPTION. 1; Reagent; 3 uL; SAH (16 uM) in reaction buffer, columns 1-48. 2; Reagent; 1 uL; SAM (4x) in reaction buffer, columns 1-48. 3; Controls; 23 nL; DMSO in column 4; sinefungin in DMSO (0 uM - 40 uM) in 7-point 1:2 dilution series (n = 2) in column 2. 4; Compounds; 23 nL; Columns 5-48. 5; Time; 20 min; Incubation. 6; Reagent; 1 uL; MTase-Glo reagent (5X), columns 1-48. 7; Time; 30 min; Incubation. 8; Reagent; 5 uL; MTase-Glo Detection reagent, columns 1-48. 9; Time; 30 min; Incubation. 10; Detection; Luminescence; ViewLux uHTS Microplate Imager (PerkinElmer). NOTES (numbers refer to Sequence numbers above) 1, 2. White Medium Binding 1536-well plates (white, flat bottom, medium binding Cat# AWK010000A, Aurora Microplates, Scottsdale, AZ); Reaction buffer: 50 mM Tris, pH 8.0, 3 mM MgCl2, 1 mM EDTA, 50 mM NaCl, 1 mM DTT, and 0.1 mg/mL BSA; refer to tables 2 and S1 for specific reagent concentrations. 3, 4. Pintool transfer 5, 7, 9. Room temperature 5. Final reaction conditions: 1 uM SAH, 4 uM SAM, 50 mM Tris, pH 8.0, 3 mM MgCl2, 1 mM EDTA, 50 mM NaCl, 1 mM DTT, and 0.1 mg/mL BSA. 7. Conversion of SAH to ADP; MTase Glo Kit (Promega, Madison, WI). 9. Conversion of ADP to ATP and detection by UltraGlo luciferase; MTase Glo Kit (Promega, Madison, WI). 10. Settings: 20 s exposure, 1X binning, high gain, medium speed. REFERENCES: Inglese J, Shamu CE and Guy RK, Reporting data from high throughput screening of small molecule libraries, Nature Chemical Biology, 2007, 3(8): 438-441. doi.org/10.1038/nchembio0807-438. […]
Regarding `O=C(Nc1ccc2ncnc(N3CCCCC3)c2c1)C1CCCCC1`, the Potency is 9.61 µM (active).

Take `COc1ccccc1-c1[nH]nc2ncc(C(=O)N3CCN(Cc4ccccc4)CC3)nc12`: the “activity change, negative = inhibition” value is -1.28% [at 85.7 µM] (inactive). Still for that read-out and setting: the same measure for `CC1(C)[C@H](Cc2cc(-c3ccccc3)on2)C[C@@H]1NCC1CC1`: -2.14% [at 85.7 µM] (inactive). As for `COc1ccc(-c2nc3ccncc3[nH]2)cc1`, the “activity change, negative = inhibition” value was -1.57% [at 114 µM] (inactive).

`Cn1ccc(Nc2cc3c(cn2)CN(CCc2ccccc2)CCN3)n1`: the “activity change, negative = inhibition” value is -2.16% [at 85.7 µM] (inactive). Turning to `COc1cc2c(cc1O)NC(=O)CC2c1cn[nH]c1-c1cc(C)ccc1C` (configuration not stated), the “activity change, negative = inhibition” value was 0.234% (inactive). On to `CC(C)c1nccn1CCCNc1nc(-c2ccncc2)nc2c1cnn2C`, for which the “activity change, negative = inhibition” value is 1.89% (inactive). With `Cc1cnc(C2CCC2)n1C1CCN(C(=O)CCC2CCCC2)CC1`, the “activity change, negative = inhibition” value is -6.67% (inactive). As for `CCOc1ccccc1CN1CCC(Cc2nc(-c3cccnc3)n[nH]2)C1` (configuration not stated), the “activity change, negative = inhibition” value is -2.28% (inactive). In the case of `CCCS(=O)(=O)N1CCCC(Cn2c(C)nc3cccnc32)C1` (configuration not stated), the “activity change, negative = inhibition” value is 0.0698% (inactive).

For `CC(C)CCN1CC2(CCCN(C(=O)c3ccn(C)c(=O)c3)C2)CCC1=O` (configuration not stated), the “activity change, negative = inhibition” value is 3.19% (inactive). On to `CCCc1sc(NC(=O)C[C@H]2NC(=O)c3ccccc3NC2=O)nc1C(=O)OC`, for which the “activity change, negative = inhibition” value was -0.625% (inactive).
